{"source": "PubChem BioAssay (EPA / NIEHS)", "note": "Activity calls are given as the source filed them. The calls were made as follows: active = hit-call score of the fitted dose curve at least 0.9, where 1 is the maximum; inactive = score below 0.9.", "data": [{"target": "Nuclear respiratory factor 1 (Homo sapiens) (UniProt Q16656)", "sequence (Q16656 whole entry, looked up)": "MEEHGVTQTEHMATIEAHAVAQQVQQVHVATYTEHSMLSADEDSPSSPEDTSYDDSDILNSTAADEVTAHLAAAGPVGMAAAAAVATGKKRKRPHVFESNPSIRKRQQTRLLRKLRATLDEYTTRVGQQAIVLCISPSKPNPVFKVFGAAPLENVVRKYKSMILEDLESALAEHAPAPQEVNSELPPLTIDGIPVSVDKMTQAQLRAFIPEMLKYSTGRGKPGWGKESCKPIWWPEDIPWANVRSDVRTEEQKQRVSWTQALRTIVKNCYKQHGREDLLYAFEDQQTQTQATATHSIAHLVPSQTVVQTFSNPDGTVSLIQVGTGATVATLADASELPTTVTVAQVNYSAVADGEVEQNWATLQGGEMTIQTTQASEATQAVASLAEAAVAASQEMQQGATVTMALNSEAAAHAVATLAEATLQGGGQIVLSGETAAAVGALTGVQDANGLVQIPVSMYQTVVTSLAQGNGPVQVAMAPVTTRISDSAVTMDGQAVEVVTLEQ", "experiment": "ATG_NRF1_CIS: Attagene CIS-FACTORIAL HepG2 Assay for human Nuclear Respiratory Factor 1 (NRF1) Orphan Gene (AID 2282987)", "details": "HepG2 NRF1 cis-element reporter, Attagene multiplex; actives raise or lower the signal", "procedure": "ATG_CIS is a cell-based, multiplexed-readout assay that uses HepG2, a human liver cell line, with measurements taken at 24 hours after chemical dosing in a 24-well plate.ATG_NRF1_CIS is one of 52 assay component(s) measured or calculated from the ATG_CIS assay. It is designed to make measurements of mRNA induction, a form of inducible reporter, as detected with fluorescence intensity signals by Reverse transcription polymerase chain reaction (RT-PCR) and Capillary electrophoresis technology.Data from the assay component ATG_NRF1_CIS was analyzed into 1 assay endpoint. This assay endpoint, ATG_NRF1_CIS, was analyzed with bidirectional fitting relative to DMSO as the negative control and baseline of activity. Using a type of inducible reporter, measures of mRNA for gain or loss-of-signal activity can be used to understand the reporter gene at the transcription factor-level as they relate to the gene NRF1. Furthermore, this assay endpoint can be referred to as a primary readout, because this assay has produced multiple assay endpoints where this one serves a reporter gene function. To generalize the intended target to other relatable targets, this assay endpoint is annotated to the dna binding intended target family, where the subfamily is nuclear respiratory factors.\nHuman liver HepG2 cells are transiently transfected with multiple reporter transcription units (MRTUs) in 6-well plates using FuGene 6 reagent (Roche; 3 ml FuGene/1 mg DNA). The MRTU constructs are regulated by a cis-regulating element (promoter). […] A major difference between the CIS and TRANS system is that in CIS activities of endogenous TFs are measured, whereas the TRANS assay evaluates changes in activities of exogenous, chimeric NR-Gal4 proteins. […] At the end of 24 hour incubation, total RNA was isolated using TriZol reagent (Invitrogen). The isolated RNA is then reverse-transcribed using oligo(dT) primer and Mo-MLV reverse transcriptase (Invitrogen) with DNAse I (Ambion) treatment for 30 min. The one-tenth of the produced cDNA was amplified by PCR using Taq DNA polymerase (Invitrogen) and two reporter sequence-specific primers. The PCR products were fluorescently labeled by primer extension with 6-arboxyfluorescein (6-FAM) 5'-labeled reporter sequence-specific primer (2 min at 95 C, 20 s at 68 C and 10 min at 72 C) and these products were digested with 5U of HpaI (New England Biolabs) for 2h at 37 C. The fragments were purified using Qiaquick PCR columns (Qiagen), analyzed on an ABI 3130xL genetic analyzer (Applied Biosystems) with peak positions identified by using a set of X-rhodamine (ROX)-labeled MapMarker1000 molecular weight standards (BioVentures). The raw capillary electrophoresis data was processed using Attagraph software (Attagene).", "values": [{"smiles": "Clc1ccc(Sc2cc(Cl)c(Cl)cc2Cl)cc1", "outcome": "inactive"}, {"smiles": "CCC(C)NC(N)=O", "note": "(stereo not given)", "outcome": "inactive"}, {"smiles": "Cc1ccccc1S(N)(=O)=O", "outcome": "inactive"}, {"smiles": "C/C=C(\\C)C(=O)OCC/C=C\\CC", "outcome": "inactive"}, {"smiles": "O=C(O)Cc1c[nH]c2ccccc12", "outcome": "inactive"}, {"smiles": "CC/C=C\\CCCCCO", "outcome": "inactive"}, {"smiles": "CCOc1ccc2c(c1)C(C)CC(C)(C)N2", "note": "(stereo not given)", "outcome": "inactive"}, {"smiles": "CCCCCCCCCCC1CO1", "note": "(stereo not given)", "outcome": "inactive"}, {"smiles": "CC(O)(P(=O)(O)O)P(=O)(O)O", "outcome": "inactive"}, {"smiles": "CC[N+](CC)(CC(=O)Nc1c(C)cccc1C)Cc1ccccc1", "note": "(tested in a mixture with another compound)", "outcome": "inactive"}, {"smiles": "CN(C)Cc1cc(C(C)(C)C)c(O)c(C(C)(C)C)c1", "outcome": "inactive"}, {"smiles": "CCCCn1cc[n+](C)c1", "outcome": "inactive"}, {"smiles": "CN1CCCC1", "outcome": "inactive"}, {"smiles": "Clc1ccccn1", "outcome": "inactive"}, {"smiles": "Oc1cccc2ccccc12", "outcome": "inactive"}, {"smiles": "C[C@H]1C[C@H]2[C@@H]3CCC4=CC(=O)C=C[C@]4(C)[C@@]3(F)[C@@H](O)C[C@]2(C)[C@@]1(O)C(=O)CO", "outcome": "inactive"}, {"smiles": "CCCC(=O)OC", "outcome": "inactive"}, {"smiles": "CCCCCCCCCCCCCC", "outcome": "inactive"}, {"smiles": "O=C(Oc1ccccc1)c1ccccc1", "outcome": "inactive"}, {"smiles": "CC(C)CC(=O)CC(C)CC(C)C", "note": "(stereo not given)", "outcome": "inactive"}, {"smiles": "C=CCOCC(CC)(CO)COCC=C", "outcome": "inactive"}, {"smiles": "C=C1CC[C@H]2C[C@@H]1C2(C)C", "outcome": "inactive"}, {"smiles": "CC(=O)c1nccs1", "outcome": "inactive"}, {"smiles": "CCCCC(CC)COC(=O)CS", "note": "(stereo not given)", "outcome": "inactive"}, {"smiles": "CCCCCC1CCCC(=O)O1", "note": "(stereo not given)", "outcome": "inactive"}, {"smiles": "COc1ccccc1OCC(O)CO", "note": "(stereo not given)", "outcome": "inactive"}, {"smiles": "CCCCCCCCCC/C=C/C1CC(=O)OC1=O", "note": "(stereo not given)", "outcome": "inactive"}, {"smiles": "Cc1ccccc1S(=O)(=O)O", "outcome": "inactive"}, {"smiles": "O=C(O)/C=C/C(=O)O", "outcome": "inactive"}, {"smiles": "CC1=C(CC(=O)O)c2cc(F)ccc2/C1=C\\c1ccc(S(C)=O)cc1", "note": "(stereo not given)", "outcome": "inactive"}, {"smiles": "c1cc(N(CC2CO2)CC2CO2)ccc1Cc1ccc(N(CC2CO2)CC2CO2)cc1", "note": "(stereo not given)", "outcome": "inactive"}, {"smiles": "COc1cccc(OC)c1C(=O)O", "outcome": "inactive"}, {"smiles": "CCCCCCCCCCCCCCCCCC[N+](C)(C)C", "AC50": "16.8 µM (active)"}, {"smiles": "C1=CCC=C1", "outcome": "inactive"}, {"smiles": "CC(C)=CCOC(=O)c1ccccc1", "outcome": "inactive"}, {"smiles": "CO[Si](CCCNCCN)(OC)OC", "outcome": "inactive"}, {"smiles": "CC=CC(=O)O", "outcome": "inactive"}, {"smiles": "Cc1cc(-n2nc3ccc(Cl)cc3n2)c(O)c(C(C)(C)C)c1", "outcome": "inactive"}, {"smiles": "CC[N+](CC)(CC(=O)Nc1c(C)cccc1C)Cc1ccccc1", "outcome": "inactive"}, {"smiles": "O=C(C(=O)c1ccccc1)c1ccccc1", "outcome": "inactive"}]}]}
